Screening results (PubChem BioAssay)
Bead autofluor: flagged as autofluorescent in microsphere protease counterscreen; AID 624483; compound autofluorescence counterscreen, microsphere flow cytometry; stronger effect = higher value; fluorescence intensity (concentration not given with the values); 360,000 compounds, 3.1% hits; in the data active = fluorescence intensity above about 16000; inconclusive = no clear call, values can overlap the other calls
BoNT A protease: BoNT/A light chain protease inhibitors, primary screen, biochemical, flow cytometry, MLPCN library; Botulinum neurotoxin type A light chain protease (Clostridium botulinum A str. ATCC 3502); multiplex microsphere protease substrate cleavage; inhibition, % at 10 µM; 360,000 compounds, 0.17% hits
BoNT F protease: BoNT/F light chain protease inhibitors, primary screen, biochemical, flow cytometry, MLPCN library | inhibition, % at 10 µM | Botulinum neurotoxin type F light chain protease (Clostridium botulinum) | Multiplex microsphere protease cleavage assay | 360,000 compounds, 0.22% hits | AID 588497, 2011; in the data active = inhibition above about 35%, passing the limit was not always enough; inconclusive = no clear call, values can overlap the other calls
SSB-PriA inh: inhibitors of Klebsiella pneumoniae PriA binding to SSB C-terminal tail, primary screen, biochemical, AlphaScreen; PriA–SSB C-terminal tail interaction (Klebsiella pneumoniae); AlphaScreen SSBct-PriA binding, biotinylated peptide; inhibition, % at 33 µM; 430,000 compounds, 0.6% hits; AID 1272365, 2023; in the data active = inhibition mostly above about 37%, no sharp cut-off; inactive = mostly below about 20%
Anthrax LF prot: Bacillus anthracis LF protease inhibitors, primary screen, biochemical, multiplex microsphere, MLPCN library; 360,000 compounds, 0.12% hits; Lethal factor (Bacillus anthracis), P15917; multiplex microsphere protease cleavage assay; AID 588501, 2011; inhibition, % at 10 µM
MazF activator: activators of E. coli MazEF toxin-antitoxin RNase, primary screen, biochemical, fluorescence, uHTS. activation, % at 20 µM. AID 504720, 2011. 350,000 compounds, 0.32% hits. FAM/BHQ RNA-DNA oligo cleavage fluorescence, 5 h; in the data active = activation above about 50%
Target sequence (P0AE70 whole entry, looked up): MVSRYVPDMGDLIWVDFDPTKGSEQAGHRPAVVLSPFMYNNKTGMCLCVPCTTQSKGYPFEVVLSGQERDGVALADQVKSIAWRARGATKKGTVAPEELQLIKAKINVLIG
A number is an active result; 0 = inactive; ? = inconclusive; - = not tested or not shown. An excerpt weighted towards active compounds, which were near 3.3% of everything screened. Rule as the data show it, unless noted: active = inhibition above about 30%; inconclusive = no clear call, values can overlap the other calls; inactive = below that.

SMILES	Bead autofluor	BoNT A protease	BoNT F protease	SSB-PriA inh	Anthrax LF prot	MazF activator
Cn1cc(CN2CCc3ccccc3C2)c2ccccc21	21029	0	0	0	0	0
CC(NC(=O)c1ccccc1Br)c1nnc(SCc2ccc([N+](=O)[O-])cc2)n1C (configuration not stated)	19315	0	0	0	0	0
O=C(Nc1cccc(Cl)c1)OCc1cn(-c2ccc(Cl)cc2)nn1	16617	0	0	0	0	0
O=C(Cc1ccccc1)NCCn1ccc2ccccc21	0	0	0	0	0	0
COc1ccc(C)cc1Nc1n[n+](-c2ccccc2)c(-c2c(Cl)cccc2Cl)s1	-	-	-	39	-	0
CC12CC3(C)CC(C)(C1)CC(C(=O)Nc1nn[nH]n1)(C2)C3	0	0	0	0	0	0
Cc1nn(CCC(=O)NNC(=S)Nc2ccc(Cl)cc2)c(C)c1[N+](=O)[O-]	0	0	0	0	0	0
COc1ccc(CN2CCN(c3ccccn3)CC2)c(OC)c1	0	0	0	0	0	0
CCOC(=O)C(C)Sc1ncnc2nc[nH]c12 (configuration not stated)	24038	?	0	0	0	0
Cc1ccc(S(=O)(=O)C(CCC(=O)c2ccc(Cl)cc2)C(N)=O)cc1 (configuration not stated)	21117	0	0	0	0	0
CCOC(=O)c1ccc(NC(=O)Nc2ccc(S(N)(=O)=O)cc2)cc1	24361	0	0	0	0	0
Cc1ccc(NC(=O)c2noc3c2CCCCC3)cc1	22657	0	0	0	0	0
Cc1ccccc1OCC(=O)NCC1CCN(Cc2cccs2)CC1	-	-	-	0	-	-
Cc1cc(C)c(C#N)c(N2CCN(Cc3ccccc3)CC2)n1	23816	0	0	0	0	0
CC(=O)N1CCc2ccc(NS(=O)(=O)c3cccc(Cl)c3)cc21	-	-	-	0	-	-
O=C(CNC(=O)c1ccccc1F)OCCCOC(=O)CNC(=O)c1ccccc1F	30957	0	0	0	0	0
COc1ccccc1-c1ccc(SCc2cccc(F)c2)nn1	0	0	0	0	0	0
Cc1cc(NC(=NS(=O)(=O)c2ccc(F)cc2)c2ccccc2)n(-c2ccccc2)n1	-	-	-	0	-	-
CSc1ccccc1NC(=O)c1onc(C)c1Cl	0	0	0	0	0	0
Cc1ccc(C)c(NS(=O)(=O)c2ccc3oc(=O)ccc3c2)c1	0	0	0	0	0	0
CCCCN(CCCC)S(=O)(=O)c1ccc(NC(=O)CN2CCOCC2)cc1	20756	0	0	0	0	0
CC(C)Nc1nc(-c2ccccn2)nnc1-c1ccccc1	-	-	-	154	-	-
COC(=O)C1=C(C)N(Cc2ccco2)C(=O)/C1=C\c1ccc([N+](=O)[O-])cc1	0	0	0	0	0	0
CCOC(=O)C=c1sc(=Cc2ccc3cc(OC)ccc3c2)c(=O)n1CC(=O)NCC1CCCO1 (configuration not stated)	-	-	-	0	-	-
COc1ccc(Cn2nnnc2C(c2cc3ccc(OC)cc3[nH]c2=O)N2CCCCCC2)cc1 (configuration not stated)	22040	0	0	0	0	0
SMILES	Bead autofluor	BoNT A protease	BoNT F protease	SSB-PriA inh	Anthrax LF prot	MazF activator
Cc1ccc(-n2ncc3c(=O)[nH]c(-n4nc(C)cc4NC(=O)c4ccccc4F)nc32)cc1	-	-	-	0	-	-
COc1ccc(-c2nnc(SCC(=O)OC3CCCCC3)o2)cc1OC	19136	0	0	0	0	0
CC(C)CS(=O)(=O)Nc1ccc2c(c1)CCCN2C(=O)c1ccccc1	-	-	-	0	-	-
CSc1ccccc1NC(=O)c1ccccc1N(C)S(C)(=O)=O	22950	0	0	0	0	0
O=C(CNS(=O)(=O)c1ccc(C(=O)N2CCOCC2)cc1)N1CCOCC1	0	0	0	0	0	0
Cc1cc(C(=O)NCCC2=CCCCC2)c(C)o1	16581	0	0	0	0	0
COc1ccccc1NC(=O)/C(C#N)=C/c1ccc(-c2ccc(F)cc2)o1	-	-	-	0	-	-
NC(=O)CC(NC(=O)c1ccc(Br)cc1)c1ccc(NCc2ccc(F)cc2)c([N+](=O)[O-])c1 (configuration not stated)	0	0	0	0	0	0
